Records with an inconclusive call do not appear. A call without a number means that no potency is given here. Activity calls are given as the source filed them. The call rests on the fitted dose curve; in most records, active means well fitted inhibition curve with a large enough effect; inconclusive means small, poorly fitted or top-dose-only effect; inactive means no such curve, though single readings can be large or run the other way.

This test is described as follows: qHTS Assay for Lipid Storage Modulators: 3T3L1 Assay against Probe and Analogs. The settings on record: 3T3-L1 lipid droplets, BODIPY imaging, oleic acid, 18-24 h; series mostly up to 46.1 µM. From the text: Storing lipids as a reservoir for energy or the anabolism of elementary metabolites is a common feature of probably all cells and is conserved from bacteria to humans. The universal cellular lipid storage organelle is the so-called lipid storage droplet (LD). Although ubiquitous, LDs share a simple structure composed of a hydrophobic core that harbors the storage lipids, which is shielded by a droplet-specific phospholipid monolayer to which proteins are attached. The current model of LD biogenesis involves an incorporation of the lipid core into the membrane leaflets of the endoplasmic reticulum (ER) followed by a subsequent budding-like maturation of a LD, which ultimately pinches off. Once released, LD volume can increase by localized lipogenesis or fusion of existing droplets. Storage lipids are re-mobilized enzymatically by lipase activity. Lipase regulation in the adipocyte is heavily studied and involves multiple components including catecholamine signaling, the LD-associated proteins Perilipin and comparative gene identification-58 (CGI-58) and at least two lipases named hormone sensitive lipase (HSL) and adipocyte triglyceride lipase (ATGL). LD regulation outside of the adipocyte is poorly understood and only few components are known. However, there is an urgent need to learn more about ectopic fat depots as mislocalized storage of lipids, for example in the liver or muscle, is an eminent health problem associated with insulin resistance or the metabolic syndrome. We developed a laser-scanning cytometer assay to enable 1,536-well screening and combined the results of the small molecules screen with an RNAi database based on lipid storage. In this assay we tested analogs of the probe against a mammalian cell line (3T3L1), to see if these small molecules could disrupt lipid storage. NIH Molecular Libraries Probe Production Centers Network [MLPCN] NIH Chemical Genomics Center [NCGC] MLPCN Grant: MH085686 Assay Submitter (PI): Mathias Beller, Max-Planck-Institut fur Biophysikalische Chemie
3T3L1 cells were obtained from ATCC (CL-173). 4 uL of cells at 1.25 X 105 cell/mL were dispensed into 1536 well Poly-D-Lysine coated black with clear bottom imaging plates (Corning, #7356) to obtain 500 cells/well, and cultured at 37 °C, 95% humidity, and 5% CO2 overnight. The culture medium used was OPTI-MEM containing 5% fetal bovine serum (FBS). Triacsin C (Sigma-Aldrich T-4540), an inhibitor of long-chain fatty acyl CoA synthetase that blocks synthesis of triglycerides, was used as a positive control for lipid under-storage. A total of 23 nL of compounds dissolved in DMSO at different concentrations were transferred to the assay plates using a Kalypsys 1536-pin tool, the final DMSO concentration was 0.46%. One microliter of oleic acid at 400 uM (Calbiochem, #4954) was added to induce lipid droplet formation in the cells, and the plates were lidded. After 18-24 hours of incubation at 37 °C, 95% humidity, and 5% CO2, cells were fixed (8 % paraformaldehyde in PBS, 30 min, room temperature), washed three times with PBS, then stained for lipid droplet and nucleus using 4uL of PBS solution containing BODIPY lipid dye 493/503 (1:2000 dilution, Life Technologies, #3922) and Hoechst 33342 (1:1000, Life Technologies, #H3570) with Washer dispenser EL406(Biotek). Images were acquired using InCell 2000 (GE). Number of cells, number of lipids and sizes of lipids were analysis using GE Investigator software.
For `CCOc1cc(CCNC(=O)c2cc3sccc3n2Cc2ccccc2)cc(F)c1OCC`, the Potency was 52.6 nM (active). Turning to `O=C(NC1CCCc2c1cnn2-c1ccc(F)cc1F)c1cccs1` (centres undefined), the Potency result was “inactive”.

Regarding `CCOc1ccc(CCNC(=O)c2cc3sccc3n2Cc2ccccc2)c(F)c1OCC`, the Potency is 526 nM (active). Take `CCOC(=O)C1CCN(C(=O)C(C)(C)NC(=O)Nc2ccc3sccc3c2)CC1`: the Potency result was “inactive”.

For the compound `CC1=C(C(=O)NC2CCCc3c2cnn3-c2ccc(F)cc2F)OCCO1` (centres undefined), the Potency result was “inactive”. Then `O=C(N[C@H]1CCCc2c1cnn2-c1ccc(F)cc1F)c1ccccn1`, with “inactive”; and `CC(C)(NC(=O)Nc1ccccc1Cl)C(=O)N1CCC(C(=O)O)CC1`, with “inactive”; and `O=C(NC1CCCc2c1cnn2-c1ccc(F)cc1F)c1ccn[nH]1` (centres undefined), with “inactive”. On to `CC(C)(C)OC(=O)NC1CCCc2c1cnn2-c1ccc(F)cc1F` (centres undefined), for which the Potency entry was “inactive”. Regarding `CCOc1ccc(CCNC(=O)c2cc3sccc3n2C(C)C)cc1OCC`, the Potency is 29.6 nM (active). With `CCOc1ccc(CCNC(=O)c2cc3sccc3[nH]2)cc1OCC`, the Potency was 4690 nM (active).

Regarding `CCOC(=O)C1CCN(C(=O)C(C)(C)NC(=O)Nc2ccc3c(c2)CCC3)CC1`, the Potency result was “inactive”. Consider `CCOc1ccc(CCNC(=O)c2cc3sccc3n2CC=C(C)C)cc1OCC`, for which the Potency is 833 nM (active).

For the compound `CC(C)(C)OC(=O)NCCOCCOCCOc1cccc(-n2ncc3c2CCCC3NC(=O)c2ccccn2)c1` (centres undefined), the Potency result is “inactive”. `CCOC(=O)C1CCN(C(=O)C(C)(C)NC(=O)Nc2ccc([N+](=O)[O-])cc2)CC1`: the Potency entry was “inactive”. For `O=C(NC1CCCc2c1cnn2-c1cccc(O)c1)c1ccccn1` (centres undefined), the Potency result was “inactive”. Turning to `CCOC(=O)C1CCN(C(=O)C(C)(C)NC(=O)Nc2ccc(CN3CCOCC3)cc2)CC1`, the Potency result was “inactive”. For `CCOC(=O)C1CCN(C(=O)C(C)(C)NC(=O)Nc2ccc(F)c(F)c2)CC1`, the Potency result was “inactive”.

On to `O=C(c1cc2sccc2n1Cc1ccccc1)N(CCc1ccc(O)c(O)c1)Cc1ccccc1`, for which the Potency result is “inactive”. For `O=C(NC1CCCc2c1cnn2-c1ccc(F)cc1F)c1ccccn1` (centres undefined) the value was “inactive”; for `CCOC(=O)C1CCN(C(=O)C(C)(C)NC(=O)Nc2cccc(-c3csc(C)n3)c2)CC1`, “inactive”. Then `O=C(NCCc1ccc(O)c(O)c1)c1cc2sccc2n1Cc1ccccc1`, with “inactive”. For the compound `COc1ccc(-n2ncc3c2CCCC3NC(=O)c2ccccn2)cc1` (centres undefined), the Potency result is “inactive”. For the compound `CCOc1ccc(CCNC(=O)c2cc3ccccc3n2Cc2ccc(Cl)c(F)c2)cc1OCC`, the Potency is 18.7 nM (active). With `O=C(O)c1cccc(-c2noc(-c3ccccc3F)n2)c1`, the Potency is 2640 nM (active). Regarding `CCOc1ccc(CCNC(=O)c2cc3sccc3n2C)cc1OCC`, the Potency result was “inactive”. For the compound `COc1nc(-c2ccc3c(c2)OCO3)n(-c2ccc(NC(=O)CSc3ccccc3)cc2)n1`, the Potency result is “inactive”. Then `CCOc1ccc(CCNC(=O)c2cc3sccc3n2CCN2CCN(C)CC2)cc1OCC`, with 1320 nM (active). Then `CN(C)Cc1ccc(-c2nc3cccc4c3n2CCNC4=O)cc1`, with “inactive”.
